# Sampled rows, rich in hits. Any-hit rate of the full collection: about 3.4%.
# MITF inh: inhibitors of human MITF; AlphaScreen MITF homodimerization, bead proximity signal; AID 1259374; hit rate 0.91% among 650,000; inhibition, % at 2.6 µM; in the data active = inhibition above about 50%
# GPR151 ag: activators of human GPR151; Q8TDV0; PathHunter beta-arrestin GPR151 cells, luminescence; activation, % at 11.2 µM; hit rate 1% among 650,000; AID 1508602; in the data active = activation above about 4.9%
# Target sequence (Q8TDV0 whole entry, looked up): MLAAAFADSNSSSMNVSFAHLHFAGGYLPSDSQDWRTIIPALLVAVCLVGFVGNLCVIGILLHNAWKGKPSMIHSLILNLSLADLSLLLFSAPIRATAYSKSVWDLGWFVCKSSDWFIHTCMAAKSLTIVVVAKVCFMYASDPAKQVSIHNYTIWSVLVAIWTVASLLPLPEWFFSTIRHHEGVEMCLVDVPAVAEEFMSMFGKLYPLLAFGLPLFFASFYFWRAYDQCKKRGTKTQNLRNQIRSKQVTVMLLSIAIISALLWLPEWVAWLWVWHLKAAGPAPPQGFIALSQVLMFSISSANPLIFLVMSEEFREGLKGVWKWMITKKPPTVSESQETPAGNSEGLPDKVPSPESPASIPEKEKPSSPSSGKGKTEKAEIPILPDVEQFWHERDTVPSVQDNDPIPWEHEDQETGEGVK
# TEAD-YAP block: TEAD-YAP interaction inhibition; HEK-TIYL cells, TEAD-Gal4/YAP UAS-luciferase luminescence; inhibition, % at 9.12 µM; hit rate 1.4% among 640,000; AID 1259422; in the data active = inhibition above about 32%
# FBW7 act: human FBW7 E3 ligase activation, primary screen. hit rate 0.13% among 650,000. Q969H0. AlphaScreen FBW7–phospho-cyclin E peptide binding, activator screen. normalized activity (activation), % at 26.1 µM. AID 1259310; in the data active = normalized activity above about 1.9%;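 also: purified mutant Fbw7 with reduced substrate affinity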
# A number is an active result; 0 = inactive; ! = a repeat was not active.
SMILES,MITF inh,GPR151 ag,TEAD-YAP block,FBW7 act
O=C(/C=C/c1ccccc1)N1CCN(Cc2nc(-c3ccc(F)cc3)cs2)CC1,0,0,39,0
CN(Cc1ccc(C(C)(C)C)cc1)Cc1nc2ccccc2c(=O)n1CC(N)=O,0,0,0,0
CCN(CC)CCCNC(=O)c1ccc2c(c1)NC(=O)c1ccccc1N2,0,0,0,0
O=C1COc2cc(S(=O)(=O)N3CCC(C(=O)NC4CCCCCCC4)CC3)ccc2N1,0,0,0,0
O=[N+]([O-])c1ccc(N2CCCC2)cc1N1CCc2ccccc2C1,0,0,73,0
COC(=O)COc1ccc(S(=O)(=O)Nc2ccccc2C(=O)OC)cc1C,0,0,0,0
CN(C)CCNC(=O)c1ccc(S(=O)(=O)c2ccc(Br)cc2)c([N+](=O)[O-])c1,0,0,55,0
CC(=O)Nc1ccc(Nc2nc(Nc3ccc4ncccc4c3)nc3c2ncn3C(C)C)cc1,0,0,35.6,0
CCOC(=O)C1CCCN(Cc2cc(Cl)c3cccnc3c2O)C1 (centres undefined),0,0,0,0
COC(=O)c1ccc(Nc2c3c(nc4ccccc24)CCC3)cc1,0,0,45.5,0
CCOc1cccc(C2CC(c3cccc(OC)c3)=NC(C(C)C)N2)c1O (centres undefined),0,0,36.0,0
NCC(O)c1ccc(O)c(O)c1 (centres undefined),77!,0,0,0
CC(=O)c1cccc(-c2nc(C(=O)Nc3ccc(N4CCOCC4)cc3)cs2)c1,0,0,0,0
Cc1cc2oc(=O)cc(CN3CCN(C)CC3)c2cc1C(C)C,0,0,0,0
O=C(O)CCNc1nc2ccccc2s1,0,0,42.3,0
O=C(/C=C/c1ccc(F)cc1)Nc1ccc([N+](=O)[O-])cc1Br,0,0,0,0
CCn1c(SCC(=O)Nc2nccs2)nnc1-c1ccc(Br)cc1,0,0,0,0
CCN1CCN(CC(O)CN2CCn3c4c(c5cc(C6CCCCC6)ccc53)CCCC42)CC1 (centres undefined),50.6,0,0,0
O=C(NC1CCN(S(=O)(=O)c2ccc(F)cc2)CC1)c1ccco1,0,0,0,0
COc1ccc(CNC(=O)N2CCC(c3nnc(C(C)C)o3)CC2)cc1OC,0,0,0,2.5
COc1ccc(-c2cc(Nc3ccc(Oc4ccccc4)cc3)nc(N)n2)cn1,0,0,44,0
Cc1ncn(-c2ccc(Nc3ncc4cccc(-c5nccs5)c4n3)cc2)n1,0,0,56.0,0
CCCNc1nc(N2CCN(c3ccccn3)CC2)nc2c1ncn2-c1ccccc1,0,0,40,0
Cc1cc(C)nc(-n2nc(C)cc2C)n1,0,0,0,0
Cc1nc(NCCC2=CCCCC2)c2cc(C)sc2n1,0,0,40.8,0
SMILES,MITF inh,GPR151 ag,TEAD-YAP block,FBW7 act
Cc1ccccc1NC(=O)CCN(C)Cc1ccccc1,0,0,0,0
COc1cc(C2C=C(c3ccccc3)Nc3ncnn32)cc(OC)c1OC (centres undefined),0,0,61,0
Clc1ccc(CNc2ncnc3ccccc23)cc1,0,0,57,0
CCn1c2ccccc2c2cc(CN3CCN(Cc4ccc(OC)c(OC)c4OC)CC3)ccc21,0,0,0,0
COc1ccc(CN2C(=O)C(=O)c3cc(Br)ccc32)cc1,0,0,64,0
Cc1ccc(-c2c(NC(C)c3ccccc3)c(=O)c2=O)cc1 (centres undefined),0,0,44.9,0
COc1ccccc1NC(=O)c1c(Cl)nc(Cl)c(Cl)c1Cl,0,0,63.5,0
C/C(=N\Nc1nc(C)cc(C)n1)c1ccc(Br)cc1,0,0,0,0
CCN1CCN(c2c(Cl)cccc2NC(=O)c2ccc(Cl)s2)CC1,0,0,0,0
Cc1ccc(/C=C2/SC(=S)N(CCC(=O)O)C2=O)o1,0,0,0,0
O=C(Nc1cccc(Br)c1)c1cc(S(=O)(=O)N2CCCC2)ccc1Cl,0,0,35,0
C=CCn1c(-c2ccc(C)cc2)csc1=Nc1ccc(NC(C)=O)cc1,0,0,49.5,0
CCCN(C(=O)NS(=O)(=O)c1ccc(C)cc1)C1CCN(C)CC1,0,0,0,0
N#CC(C#N)=NNc1ccc(SC(F)F)cc1,0,0,74,0
COc1ccc(Cl)cc1NC(=O)c1cc(S(=O)(=O)N2CCCCC2)ccc1F,0,0,0,0
O=C(O)c1c(CNC2CC2)c2ccccc2n1Cc1ccccc1F,0,0,0,0
COc1cccc(C2c3c(oc4ccc(C)cc4c3=O)C(=O)N2CCN2CCOCC2)c1 (centres undefined),0,0,0,0
O=c1cc(CN2CCCCC2)c2cc(O)ccc2o1,0,0,0,0
C=CCc1cc(Cl)ccc1OCCNCCOC,0,0,0,0
O=C1N[C@H](Cc2ccc(O)cc2)C(=O)N2CCN(Cc3cccc(Cl)c3)C[C@H]12,0,0,0,0
COc1ccc(-c2nnc3ccc(SCC(=O)NCCc4ccccc4)nn23)cc1,0,0,0,0
CCn1ccnc1CN1CCN(Cc2ccc(C)cc2)C(CCO)C1 (centres undefined),0,0,0,0
COc1cc(CN2CCN(c3ccccn3)CC2)cc(Br)c1O,0,0,0,0
CCc1cccc2c1N=C/C2=C\c1c(O)n(Cc2ccco2)c(=O)[nH]c1=O,58.1,0,0,0
CCCCC(=O)NC(c1ccc([N+](=O)[O-])cc1)c1ccc2cccnc2c1O (centres undefined),0,0,0,0
SMILES,MITF inh,GPR151 ag,TEAD-YAP block,FBW7 act
CCOC(=O)C1=CS/C(=C2/C(=S)C(C)(C)N(C(=O)CC(C)C)c3ccc(OCC)cc32)S1,0,0,0,0
OCCNc1nc(N2CCN(c3ccccn3)CC2)nc2c1ncn2-c1ccccc1,0,0,42,0
O=c1c2c(nc3nc(NCc4cccc(Br)c4)[nH]n13)CCC2,0,0,0,0
Cc1ccc2oc(-c3ccc(Cl)c(NC(=S)NC(=O)c4oc5ccccc5c4C)c3)nc2c1,0,0,0,0
Oc1ccc(/C=N/Nc2ncc(-c3ccccc3)cn2)c(O)c1,0,0,61.6,0
Cc1ccccc1-n1nc2c(c1NC(=O)c1cc([N+](=O)[O-])ccc1Cl)CSC2,0,0,74.3,0
CCOC(=O)c1ccc(NC(c2ccc(O)cc2O)P(=O)(OCC)OCC)cc1 (centres undefined),52,0,0,0
C=CCNS(=O)(=O)c1cc(C(=O)Nc2ccc(Oc3ccccc3)cc2)ccc1F,0,0,66.5,0
COc1cccc(NC(=O)NCCCNc2nc3cc4c(cc3cc2C#N)OCO4)c1,0,0,0,0
COc1ccc(N2C(=O)/C(=C\c3ccc([N+](=O)[O-])s3)C(=O)NC2=S)cc1,59,0,0,0
O=C(O)CNS(=O)(=O)Cc1ccccc1,0,0,0,0
CCCCn1c(SCc2cccc([N+](=O)[O-])c2)nc2ccsc2c1=O,0,0,0,0
CC(C)Oc1ccc2ccccc2c1/C=C/[N+](=O)[O-],0,0,36,0
O=c1cc2oc3cc(O)c(O)cc3c(-c3ccc([N+](=O)[O-])cc3)c-2cc1O,97.0,0,0,0
COc1cc(C(=O)N/N=C/c2ccc(OC)c(OC)c2C(=O)O)cc(OC)c1OC,0,0,67,0
